# PubChem BioAssay
# The source made the active and inactive calls. Unless noted, how the calls were made is not given here.
# Key:
# [1] = compound effects on lung adenocarcinoma cell viability – A549, calcein-AM fluorescence, 48 h, basal, profiling panel (AID 1162); details: higher = more signal; further: test concentration not given here
# [2] = compound effects on differentiated 3T3-L1 adipocyte viability – cell-based, 3T3-L1 adipocytes, calcein-AM fluorescence, 48 h, basal, profiling panel (AID 1163); details: 3T3-L1 adipocytes viability, higher = more signal; further: test concentration not given here
# [3] = compound effects on hepatocellular carcinoma cell viability – HepG2, calcein-AM fluorescence, 48 h, basal, profiling panel (AID 1164); details: higher = more signal; further: test concentration not given here
# [4] = compound effects on multiple myeloma cell viability – MM1S, calcein-AM fluorescence, 48 h, basal, profiling panel (AID 1165); details: higher = more signal;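 further: viability of MM1S multiple myeloma cells under basal unstimulated conditions; test concentration not given here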
# [5] = calcein-AM signal in unstimulated myeloma cells – cell-based, calcein-AM fluorescence, 48 h, PK04 Diversity Set, profiling panel (AID 1166); details: RPMI8226 myeloma viability, higher = more signal;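 further: cells grown under basal conditions without added stimulus; test concentration not given here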
# [6] = JC-1 mitochondrial signal, unstimulated HepG2 cells – cell-based, JC-1 fluorescence, 24 h, 100 nL compound, profiling panel (AID 1167); details: HepG2 mitochondrial potential, higher = more signal; further: test concentration not given here
# [7] = JC-1 mitochondrial signal, unstimulated adipocytes – cell-based, JC-1 fluorescence, 3T3-L1 adipocytes, 24 h, 100 nL compound, profiling panel (AID 1168); details: JC-1 mitochondrial fluorescence, higher = more signal, called active from +8 up or from −8 down; further: test concentration not given here
# [8] = JC-1 mitochondrial signal, unstimulated myeloma cells – cell-based, JC-1 fluorescence, RPMI8226, 24 h, 100 nL compound, profiling panel (AID 1169); details: JC-1 mitochondrial potential fluorescence, higher = more signal; further: test concentration not given here
# [9] = JC-1 mitochondrial signal, unstimulated MM1S myeloma – cell-based, JC-1 fluorescence, 24 h, 100 nL compound, profiling panel (AID 1170); details: MM1S mitochondrial potential, higher = more signal; further: test concentration not given here
# [10] = resazurin metabolic signal in A549 cells – cell-based, resazurin fluorescence, 24 h, PK04 Diversity Set, profiling panel (AID 1171); details: A549 viability, higher = more signal, called active from +8 up or from −8 down; further: test concentration not given here
# [11] = resazurin metabolic signal in HepG2 cells – cell-based, resazurin fluorescence, 24 h, PK04 Diversity Set, profiling panel (AID 1172); details: HepG2 viability, higher = more signal; further: test concentration not given here
# [12] = budding yeast growth changes without added modifier – OD600, strain BY4716, 24 h, basal condition, primary screen (AID 1173); details: S. cerevisiae BY4716 growth, OD600, 24 h; higher = more signal, called active from +8 up or from −8 down
# [13] = viability profiling in MM1S myeloma cells – cell-based, resazurin fluorescence, basal, 24 h, PK04 Diversity Set, profiling panel (AID 1174); details: higher = more signal, called active from +8 up or from −8 down; further: test concentration not given here
# [14] = target: Dihydroorotate dehydrogenase (quinone), mitochondrial (Plasmodium falciparum (isolate 3D7)) (UniProt Q08210); assay: inhibition of P. falciparum DHODH – biochemical, C-terminal His tag, absorbance 600 nm, primary screen (AID 1175); details: PfDHODH enzyme, DCIP absorbance 600 nm; higher = more signal, called active from +8 up or from −8 down;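 further: recombinant parasite enzyme with a five histidine tag at its C terminus; test concentration not given here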
# Sequence of Dihydroorotate dehydrogenase (quinone), mitochondrial (Plasmodium falciparum (isolate 3D7)) (Q08210 whole entry, looked up): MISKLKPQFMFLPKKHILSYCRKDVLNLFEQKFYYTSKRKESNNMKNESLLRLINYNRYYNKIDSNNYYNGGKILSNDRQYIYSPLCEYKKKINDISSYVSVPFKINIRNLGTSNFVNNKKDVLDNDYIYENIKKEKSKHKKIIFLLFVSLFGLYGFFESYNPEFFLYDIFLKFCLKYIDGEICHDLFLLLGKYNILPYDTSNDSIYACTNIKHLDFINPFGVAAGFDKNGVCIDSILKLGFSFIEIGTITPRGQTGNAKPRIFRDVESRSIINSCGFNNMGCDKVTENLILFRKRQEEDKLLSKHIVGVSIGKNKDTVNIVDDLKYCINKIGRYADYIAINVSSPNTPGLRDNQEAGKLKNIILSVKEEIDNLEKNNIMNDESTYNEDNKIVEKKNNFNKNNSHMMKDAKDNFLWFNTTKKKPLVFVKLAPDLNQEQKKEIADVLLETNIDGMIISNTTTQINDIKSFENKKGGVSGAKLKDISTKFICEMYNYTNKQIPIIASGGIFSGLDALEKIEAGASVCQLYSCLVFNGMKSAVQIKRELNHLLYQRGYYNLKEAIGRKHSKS
# [15] = inhibition of PAO1 biofilm formation – strain PAO1, LB-PBS medium, absorbance 600 nm, primary screen (AID 1176); further: test concentration not given here; details: P. aeruginosa PAO1 growth/biofilm, A600, 12 h; higher = more signal
# [16] = growth modulation of vineyard yeast isolate – strain RM11-1a, OD600, basal, 24 h, primary screen (AID 1177);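 further: cultures grown under basal conditions with no added stressor; test concentration not given here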; details: S. cerevisiae RM11-1a growth, OD600, 24 h; higher = more signal, called active from +8 up or from −8 down
# [17] = growth of efflux-deficient E. coli DRC39 – strain DRC39, OD650, 24 h, E. coli filamentation inducers, primary screen (AID 1178);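 further: growth measured as culture turbidity by optical density at 650 nm; test concentration not given here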; details: E. coli DRC39 acrAB, higher = more signal, called active from +8 up or from −8 down
# [18] = growth of efflux-deficient E. coli DRC39 – strain DRC39, OD650, 48 h, E. coli filamentation inducers, primary screen (AID 1179);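 further: screen aims at cell division blockers that make cells filament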; details: E. coli DRC39 delta-acrAB growth, higher = more signal, called active from +8 up or from −8 down
# [19] = viability profiling in RPMI8226 myeloma cells – cell-based, resazurin fluorescence, basal, 24 h, PK04 Diversity Set, profiling panel (AID 1180); details: higher = more signal;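 further: RPMI8826 multiple myeloma cell line at 5000 cells per well; test concentration not given here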
# [20] = target: E3 ubiquitin-protein ligase XIAP (Homo sapiens) (UniProt P98170); assay: small molecules binding XIAP protein – biophysical, small-molecule microarray, fluorescence 635 nm, primary screen (AID 1181); details: higher = more signal;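 further: score merges 667 nm emission and signal to noise over triplicate slides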
# Sequence of E3 ubiquitin-protein ligase XIAP (Homo sapiens) (P98170 whole entry, looked up): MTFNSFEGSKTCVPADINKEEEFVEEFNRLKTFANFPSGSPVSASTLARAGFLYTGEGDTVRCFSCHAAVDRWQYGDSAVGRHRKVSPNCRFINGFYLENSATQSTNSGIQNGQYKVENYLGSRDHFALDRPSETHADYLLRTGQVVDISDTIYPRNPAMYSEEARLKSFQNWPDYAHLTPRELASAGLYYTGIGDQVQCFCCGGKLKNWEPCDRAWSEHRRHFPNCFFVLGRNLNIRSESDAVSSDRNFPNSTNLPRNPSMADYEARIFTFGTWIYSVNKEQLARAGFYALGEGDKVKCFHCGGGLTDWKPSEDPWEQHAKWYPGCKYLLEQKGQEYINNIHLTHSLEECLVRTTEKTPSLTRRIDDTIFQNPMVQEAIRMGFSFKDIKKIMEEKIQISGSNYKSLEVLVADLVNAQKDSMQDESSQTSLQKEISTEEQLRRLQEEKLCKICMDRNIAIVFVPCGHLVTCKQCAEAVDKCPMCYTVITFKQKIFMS
Structure (SMILES),z-score [1],z-score [2],z-score [3],z-score [4],z-score [5],z-score [6],z-score [7],z-score [8],z-score [9],z-score [10],z-score [11],z-score [12],z-score [13],composite z-score [14],z-score [15],z-score [16],z-score [17],z-score [18],z-score [19],composite z-score [20]
COCCCNC(=O)[C@@]1(CCC(=O)OC(C)(C)C)N=C(c2ccc(OCCCO)cc2)O[C@H]1c1ccccc1,0.899,-0.0512,0.317,0.32,0.678,0.842,2.11 (inactive),0.721,-1.08,-0.376 (inactive),-0.464,1.12 (inactive),0.34 (inactive),-1.1 (inactive),-0.568 (inactive),0.795 (inactive),0.267 (inactive),1.22 (inactive),0.137,-0.171
[N-]=[N+]=NCc1ccccc1C[C@@]1(C(N)=O)N=C(c2ccc(OCCCO)cc2)O[C@@H]1c1ccccc1N=[N+]=[N-],-0.908,-0.278,-0.705,-3,-3.1,-1.07,-0.71 (inactive),-1.08,-0.62,-0.583 (inactive),0.304,-1.35 (inactive),-1.32 (inactive),0.474 (inactive),2.28 (inactive),0.0193 (inactive),0.207 (inactive),-0.893 (inactive),-0.644,0.0871
CCOC(=O)C[C@H]1[C@H](OC(=O)c2cc3ccccc3oc2=O)[C@@H](NC(=O)c2ccc(-c3ccccc3)cc2)c2cc(OCCCO)ccc2N1C(=O)Cc1ccc(OC)cc1,-0.382,1,0.0719,0.17,-0.84,-0.0623,-1.08 (inactive),-0.97,-0.0508,0.0573 (inactive),0.288,0.0392 (inactive),-0.346 (inactive),-0.487 (inactive),0.285 (inactive),-0.0775 (inactive),-0.225 (inactive),-0.618 (inactive),-0.0232,-0.338
COc1ccc(C(=O)Nc2cccc(CN3C(=O)[C@]4(O[C@H](CC(=O)N(CCO)Cc5ccccc5)[C@@H]([Si](C)(C)c5ccc(OC)cc5)[C@@H]4C)c4ccccc43)c2)cc1,-0.983,0.385,-0.801,-0.829,-3.92,0.52,1.3 (inactive),-0.877,-1.51,-1.51 (inactive),-0.754,0.404 (inactive),-1.87 (inactive),-1.92 (inactive),0.769 (inactive),3.54 (inactive),1.46 (inactive),0.852 (inactive),-1.52,1.38
COC(=O)C(CC#Cc1ccc2c(c1)[C@]1(C(=O)N2)[C@H](C(=O)N2CCN(c3ncccn3)CC2)[C@H]2C(=O)O[C@H](c3ccccc3)[C@H](c3ccccc3)N2[C@@H]1c1ccc(O)cc1)C(=O)OC,0.489,-0.569,1.24,0.142,-2.03,-0.921,0.00989 (inactive),-1.09,-0.205,-0.423 (inactive),-0.146,0.586 (inactive),0.235 (inactive),-15.3 (active),1.67 (inactive),1.25 (inactive),0.167 (inactive),0.26 (inactive),-1.47,0.309
OCCCc1cc[n+](Cc2cc3c(cc2Br)OCO3)cc1,-0.322,0.504,-0.325,0.4,-0.419,0.138,0.506 (inactive),-0.437,1.39,-0.298 (inactive),-0.0125,-0.486 (inactive),0.463 (inactive),-0.22 (inactive),-0.653 (inactive),-0.126 (inactive),0.311 (inactive),-0.0111 (inactive),0.275,-0.0931
O=C1O[C@H](c2ccccc2)[C@H](c2ccccc2)N2[C@H]1[C@@H](C(=O)N1CCN(c3ncccn3)CC1)[C@]1(C(=O)Nc3ccc(C#CC4(O)CCCCCC4)cc31)[C@H]2c1ccc(O)cc1,1.84,0.783,1.58,0.0827,-0.153,-0.553,-0.166 (inactive),-0.259,0.18,1.17 (inactive),0.596,-0.436 (inactive),0.776 (inactive),0.0991 (inactive),1.05 (inactive),1.82 (inactive),0.851 (inactive),1.31 (inactive),0.995,-0.0663
COC(=O)Cn1c(C(=O)N(C)C)cc2c1C[C@H]1CN(C(=O)c3ccccc3)[C@@](Cc3ccccc3)(C(=O)OC)[C@@H]21,-0.314,0.275,-0.479,0.0914,-0.512,-1.11,-0.327 (inactive),-0.146,-1.11,0.374 (inactive),0.971,0.282 (inactive),0.52 (inactive),-0.777 (inactive),-0.747 (inactive),-0.161 (inactive),0.304 (inactive),-1.15 (inactive),1.09,0.343
COC(=O)[C@@]1(Cc2ccc(F)cc2)[C@H]2c3cc(C(=O)N4CCCC4)n(Cc4ccc(OC(F)(F)F)cc4)c3C[C@H]2CN1C(=O)c1ccccc1,-1.21,-0.749,0.0322,-1.04,-0.55,-0.269,-1.35 (inactive),-0.603,-0.787,-0.165 (inactive),0.178,0.944 (inactive),-0.799 (inactive),-0.132 (inactive),0.827 (inactive),0.157 (inactive),-0.961 (inactive),-0.678 (inactive),-0.453,0.0306
